According to article PMC7862700, “An all-to-all approach to the identification of sequence-specific readers for epigenetic DNA modifications on cytosine”:

Key:
Assay in all cases: DAPPL (digital affinity profiling via proximity ligation, sequencing); 10 mM Tris-HCl pH 7.5, 50 mM NaCl, 1 mM DTT, 4% glycerol, room temperature, 30 min; GST-TFs on glutathione beads, 16-mer random dsDNA library, 0.1% formaldehyde crosslink after washing; high values mean tight binding
FLI1 = target: T1, FLI1 (Homo sapiens, UniProt Q01543 1-452); conditions: protein: recombinant; tags: N-terminal GST; dsDNA, one strand shown
T1 sequence: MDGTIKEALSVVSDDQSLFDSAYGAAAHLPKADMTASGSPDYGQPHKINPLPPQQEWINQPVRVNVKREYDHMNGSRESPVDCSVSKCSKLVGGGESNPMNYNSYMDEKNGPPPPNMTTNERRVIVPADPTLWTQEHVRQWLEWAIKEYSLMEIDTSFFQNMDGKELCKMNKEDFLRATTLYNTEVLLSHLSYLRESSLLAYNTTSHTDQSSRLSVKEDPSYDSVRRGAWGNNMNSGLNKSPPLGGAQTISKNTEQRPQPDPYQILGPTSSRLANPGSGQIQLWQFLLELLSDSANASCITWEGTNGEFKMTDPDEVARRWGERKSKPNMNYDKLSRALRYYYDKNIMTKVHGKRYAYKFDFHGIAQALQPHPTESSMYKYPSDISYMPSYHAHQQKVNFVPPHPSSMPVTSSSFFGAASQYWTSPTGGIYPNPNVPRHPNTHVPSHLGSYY
Outline: (§1)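 Pools were built from human transcription factors expressed in yeast as GST fusions, captured on glutathione beads and DNA-barcoded, along with a tag-only sample. Incubation with 200 nmole of a 16-mer random double-stranded DNA library lasted 30 min at room temperature in Tris/NaCl/DTT/glycerol buffer, and was followed by washing, 0.1% formaldehyde crosslinking, proximity ligation, PCR amplification and Illumina NextSeq500 sequencing. Binding signal is the quotient of each hexamer's read frequency for a factor and its frequency for the tag-only sample.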

ELK1 = target: T2, ELK1 (Homo sapiens, UniProt P19419 1-428); conditions: protein: recombinant; tags: N-terminal GST; dsDNA, one strand shown
T2 sequence: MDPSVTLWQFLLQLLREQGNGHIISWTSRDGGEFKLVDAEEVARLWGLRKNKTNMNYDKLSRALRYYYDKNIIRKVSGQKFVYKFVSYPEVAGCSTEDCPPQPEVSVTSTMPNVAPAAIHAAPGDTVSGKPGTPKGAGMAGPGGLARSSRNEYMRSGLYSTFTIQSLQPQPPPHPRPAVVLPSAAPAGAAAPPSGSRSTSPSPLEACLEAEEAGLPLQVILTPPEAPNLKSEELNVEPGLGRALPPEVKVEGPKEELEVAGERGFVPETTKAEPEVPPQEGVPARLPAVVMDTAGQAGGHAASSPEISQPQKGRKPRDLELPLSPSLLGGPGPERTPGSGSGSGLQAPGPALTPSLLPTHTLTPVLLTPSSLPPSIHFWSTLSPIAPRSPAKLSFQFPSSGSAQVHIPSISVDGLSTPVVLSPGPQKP
Outline: as §1

GABPA = target: T3, GABPA (Homo sapiens, UniProt Q06546 1-454); conditions: protein: recombinant; tags: N-terminal GST; dsDNA, one strand shown
T3 sequence: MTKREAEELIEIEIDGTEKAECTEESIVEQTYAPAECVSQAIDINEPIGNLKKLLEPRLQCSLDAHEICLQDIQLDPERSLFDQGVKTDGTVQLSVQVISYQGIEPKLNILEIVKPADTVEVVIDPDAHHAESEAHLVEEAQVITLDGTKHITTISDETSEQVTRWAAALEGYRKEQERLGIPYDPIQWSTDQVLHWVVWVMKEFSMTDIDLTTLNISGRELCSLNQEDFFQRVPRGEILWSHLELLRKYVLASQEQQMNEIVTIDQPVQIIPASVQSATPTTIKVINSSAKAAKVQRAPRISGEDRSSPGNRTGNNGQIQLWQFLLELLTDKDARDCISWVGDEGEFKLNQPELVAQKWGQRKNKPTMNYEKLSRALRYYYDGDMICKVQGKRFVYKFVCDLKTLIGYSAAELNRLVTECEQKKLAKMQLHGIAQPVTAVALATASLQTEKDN
Outline: as §1

ERG = target: T4, ERG (Homo sapiens, UniProt P11308 1-479); conditions: protein: recombinant; tags: N-terminal GST; dsDNA, one strand shown
T4 sequence: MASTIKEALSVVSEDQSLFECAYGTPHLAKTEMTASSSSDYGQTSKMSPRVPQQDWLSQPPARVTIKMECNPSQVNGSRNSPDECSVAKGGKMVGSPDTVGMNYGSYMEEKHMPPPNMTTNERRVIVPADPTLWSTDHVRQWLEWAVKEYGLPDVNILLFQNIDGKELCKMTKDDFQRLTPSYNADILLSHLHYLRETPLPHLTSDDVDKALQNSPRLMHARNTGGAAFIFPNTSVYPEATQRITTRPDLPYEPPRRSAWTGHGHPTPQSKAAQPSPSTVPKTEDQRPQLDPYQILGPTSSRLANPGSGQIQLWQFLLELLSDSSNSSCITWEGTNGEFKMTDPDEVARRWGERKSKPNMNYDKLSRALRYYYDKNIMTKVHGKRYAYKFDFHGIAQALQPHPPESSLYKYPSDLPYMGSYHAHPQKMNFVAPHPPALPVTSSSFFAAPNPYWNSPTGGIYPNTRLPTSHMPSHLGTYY
Outline: as §1

ELF1 = ELF1 (Homo sapiens, UniProt P32519 1-619); conditions: protein: recombinant; tags: N-terminal GST; dsDNA, one strand shown
Outline: as §1

EHF = target: T5, EHF (Homo sapiens, UniProt Q9NZC4 1-300); conditions: protein: recombinant; tags: N-terminal GST; dsDNA, one strand shown
T5 sequence: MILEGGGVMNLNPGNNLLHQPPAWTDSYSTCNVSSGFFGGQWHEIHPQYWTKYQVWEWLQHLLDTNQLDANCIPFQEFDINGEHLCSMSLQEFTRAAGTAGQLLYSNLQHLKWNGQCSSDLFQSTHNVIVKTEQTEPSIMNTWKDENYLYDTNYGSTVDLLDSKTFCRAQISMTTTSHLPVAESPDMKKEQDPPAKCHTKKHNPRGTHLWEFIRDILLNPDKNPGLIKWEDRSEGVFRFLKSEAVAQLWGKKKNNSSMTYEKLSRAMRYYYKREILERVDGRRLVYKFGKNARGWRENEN
Outline: as §1

SPI1 = SPI1 (Homo sapiens, UniProt P17947 1-270); conditions: protein: recombinant; tags: N-terminal GST; dsDNA, one strand shown
Outline: as §1

SPIB = SPIB (Homo sapiens, UniProt Q01892 1-262); conditions: protein: recombinant; tags: N-terminal GST; dsDNA, one strand shown
Outline: as §1

ELK3 = target: T6, ELK3 (Homo sapiens, UniProt P41970 1-407); conditions: protein: recombinant; tags: N-terminal GST; dsDNA, one strand shown
T6 sequence: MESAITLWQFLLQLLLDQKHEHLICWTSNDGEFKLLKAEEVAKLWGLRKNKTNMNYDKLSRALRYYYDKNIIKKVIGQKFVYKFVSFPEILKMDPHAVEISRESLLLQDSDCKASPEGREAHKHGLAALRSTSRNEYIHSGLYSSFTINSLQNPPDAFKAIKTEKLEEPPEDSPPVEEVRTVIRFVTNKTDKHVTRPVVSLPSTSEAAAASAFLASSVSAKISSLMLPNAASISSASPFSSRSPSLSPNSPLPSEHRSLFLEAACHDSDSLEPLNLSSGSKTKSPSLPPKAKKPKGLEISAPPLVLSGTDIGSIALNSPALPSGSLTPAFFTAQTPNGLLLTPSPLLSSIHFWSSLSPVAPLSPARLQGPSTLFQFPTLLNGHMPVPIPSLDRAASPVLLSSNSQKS
Outline: as §1

FEV = target: T7, FEV (Homo sapiens, UniProt Q99581 1-238); conditions: protein: recombinant; tags: N-terminal GST; dsDNA, one strand shown
T7 sequence: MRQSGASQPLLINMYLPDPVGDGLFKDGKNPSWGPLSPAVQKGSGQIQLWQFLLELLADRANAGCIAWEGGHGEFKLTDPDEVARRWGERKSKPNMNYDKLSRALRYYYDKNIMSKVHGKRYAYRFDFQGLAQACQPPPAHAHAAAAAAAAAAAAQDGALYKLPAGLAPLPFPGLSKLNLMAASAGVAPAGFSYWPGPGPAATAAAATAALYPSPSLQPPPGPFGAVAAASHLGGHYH
Outline: as §1

ETV5 = ETV5 (Homo sapiens, UniProt P41161 1-510); conditions: protein: recombinant; tags: N-terminal GST; dsDNA, one strand shown
Outline: as §1

HSF1 = HSF1 (Homo sapiens, UniProt Q00613 1-529); conditions: protein: recombinant; tags: N-terminal GST; chain copies: 3; dsDNA, one strand shown
Outline: as §1

SPIC = target: T8, SPIC (Homo sapiens, UniProt Q8N5J4 1-248); conditions: protein: recombinant; tags: N-terminal GST; dsDNA, one strand shown
T8 sequence: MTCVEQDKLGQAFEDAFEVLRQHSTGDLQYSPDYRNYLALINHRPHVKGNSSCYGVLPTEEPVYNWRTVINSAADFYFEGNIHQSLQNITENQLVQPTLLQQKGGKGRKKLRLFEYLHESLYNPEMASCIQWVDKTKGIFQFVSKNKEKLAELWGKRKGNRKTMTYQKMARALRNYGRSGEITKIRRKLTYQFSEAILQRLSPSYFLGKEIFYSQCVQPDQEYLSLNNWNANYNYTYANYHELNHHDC
Outline: as §1

ELF4 = ELF4 (Homo sapiens, UniProt Q99607 1-663); conditions: protein: recombinant; tags: N-terminal GST; dsDNA, one strand shown
Outline: as §1

ELK4 = target: T9, ELK4 (Homo sapiens, UniProt P28324-2 1-405); conditions: protein: recombinant; tags: N-terminal GST; dsDNA, one strand shown
T9 sequence: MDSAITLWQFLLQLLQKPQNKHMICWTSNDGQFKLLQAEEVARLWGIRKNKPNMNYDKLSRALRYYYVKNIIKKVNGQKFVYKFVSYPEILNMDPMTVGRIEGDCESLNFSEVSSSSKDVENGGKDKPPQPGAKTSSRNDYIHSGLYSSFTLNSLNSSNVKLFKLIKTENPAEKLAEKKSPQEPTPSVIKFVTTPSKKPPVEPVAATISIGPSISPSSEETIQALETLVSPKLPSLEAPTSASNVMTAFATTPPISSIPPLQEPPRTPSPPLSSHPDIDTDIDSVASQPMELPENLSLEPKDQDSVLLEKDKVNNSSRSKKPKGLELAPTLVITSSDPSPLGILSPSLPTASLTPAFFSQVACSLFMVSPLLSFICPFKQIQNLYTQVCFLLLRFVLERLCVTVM
Outline: as §1

ETV2 = target: T10, ETV2 (Homo sapiens, UniProt O00321 1-342); conditions: protein: recombinant; tags: N-terminal GST; dsDNA, one strand shown
T10 sequence: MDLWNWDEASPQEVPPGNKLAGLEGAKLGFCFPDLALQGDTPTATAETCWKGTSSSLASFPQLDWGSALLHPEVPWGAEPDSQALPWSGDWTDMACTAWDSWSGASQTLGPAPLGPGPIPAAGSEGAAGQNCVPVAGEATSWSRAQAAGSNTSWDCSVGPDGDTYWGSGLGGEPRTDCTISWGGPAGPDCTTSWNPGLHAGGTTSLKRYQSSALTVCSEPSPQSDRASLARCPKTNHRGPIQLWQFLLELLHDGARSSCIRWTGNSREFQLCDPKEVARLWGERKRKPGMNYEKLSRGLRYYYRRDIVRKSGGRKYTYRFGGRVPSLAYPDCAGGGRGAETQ
Outline: as §1

ELF3 = target: T11, ELF3 (Homo sapiens, UniProt P78545 1-371); conditions: protein: recombinant; tags: N-terminal GST; dsDNA, one strand shown
T11 sequence: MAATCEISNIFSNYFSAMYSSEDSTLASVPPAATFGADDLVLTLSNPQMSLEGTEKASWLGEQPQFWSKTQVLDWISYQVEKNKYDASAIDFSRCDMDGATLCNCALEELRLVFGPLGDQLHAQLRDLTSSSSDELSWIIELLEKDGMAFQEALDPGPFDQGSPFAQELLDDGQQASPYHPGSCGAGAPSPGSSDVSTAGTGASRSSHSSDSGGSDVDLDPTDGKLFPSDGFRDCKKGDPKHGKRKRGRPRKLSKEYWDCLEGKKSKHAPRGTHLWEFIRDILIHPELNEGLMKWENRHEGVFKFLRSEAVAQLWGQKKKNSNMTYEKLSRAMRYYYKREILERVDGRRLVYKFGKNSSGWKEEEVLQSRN
Outline: as §1

CRX = CRX (Homo sapiens, UniProt O43186 1-299); conditions: protein: recombinant; tags: N-terminal GST; dsDNA, one strand shown
Outline: as §1

ETV1 = ETV1 (Homo sapiens, UniProt P50549 1-477); conditions: protein: recombinant; tags: N-terminal GST; dsDNA, one strand shown
Outline: as §1

Sequence of HSF1 (Q00613 whole entry): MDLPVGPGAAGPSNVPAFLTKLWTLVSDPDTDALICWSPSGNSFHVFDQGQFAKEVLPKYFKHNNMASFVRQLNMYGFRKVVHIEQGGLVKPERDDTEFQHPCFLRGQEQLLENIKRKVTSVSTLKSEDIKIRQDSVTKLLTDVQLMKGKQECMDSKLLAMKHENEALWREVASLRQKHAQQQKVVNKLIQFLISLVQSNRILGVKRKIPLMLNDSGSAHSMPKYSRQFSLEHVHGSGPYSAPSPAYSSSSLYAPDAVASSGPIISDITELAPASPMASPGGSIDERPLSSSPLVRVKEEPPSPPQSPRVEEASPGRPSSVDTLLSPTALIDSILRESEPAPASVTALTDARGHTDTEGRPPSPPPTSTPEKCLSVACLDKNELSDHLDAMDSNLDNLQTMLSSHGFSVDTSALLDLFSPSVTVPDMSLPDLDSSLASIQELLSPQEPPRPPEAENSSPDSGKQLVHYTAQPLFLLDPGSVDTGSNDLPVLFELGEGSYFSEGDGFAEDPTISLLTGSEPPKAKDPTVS
Sequence of ELF1 (P32519 whole entry): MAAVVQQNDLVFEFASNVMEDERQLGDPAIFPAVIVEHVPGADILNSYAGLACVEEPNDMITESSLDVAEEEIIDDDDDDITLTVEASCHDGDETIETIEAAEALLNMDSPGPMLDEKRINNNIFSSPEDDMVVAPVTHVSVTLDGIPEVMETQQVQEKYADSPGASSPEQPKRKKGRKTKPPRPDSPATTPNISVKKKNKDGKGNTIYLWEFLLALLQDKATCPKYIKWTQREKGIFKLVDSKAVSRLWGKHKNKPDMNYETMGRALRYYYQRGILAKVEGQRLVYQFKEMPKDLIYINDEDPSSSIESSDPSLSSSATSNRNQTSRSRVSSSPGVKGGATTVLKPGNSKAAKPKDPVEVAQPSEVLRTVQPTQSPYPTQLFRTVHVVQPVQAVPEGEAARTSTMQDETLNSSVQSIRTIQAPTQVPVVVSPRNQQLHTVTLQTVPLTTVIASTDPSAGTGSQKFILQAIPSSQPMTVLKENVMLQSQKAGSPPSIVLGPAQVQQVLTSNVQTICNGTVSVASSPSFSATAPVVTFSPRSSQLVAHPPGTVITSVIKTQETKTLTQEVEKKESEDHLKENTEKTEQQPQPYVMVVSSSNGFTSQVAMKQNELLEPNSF
Sequence of ETV5 (P41161 whole entry): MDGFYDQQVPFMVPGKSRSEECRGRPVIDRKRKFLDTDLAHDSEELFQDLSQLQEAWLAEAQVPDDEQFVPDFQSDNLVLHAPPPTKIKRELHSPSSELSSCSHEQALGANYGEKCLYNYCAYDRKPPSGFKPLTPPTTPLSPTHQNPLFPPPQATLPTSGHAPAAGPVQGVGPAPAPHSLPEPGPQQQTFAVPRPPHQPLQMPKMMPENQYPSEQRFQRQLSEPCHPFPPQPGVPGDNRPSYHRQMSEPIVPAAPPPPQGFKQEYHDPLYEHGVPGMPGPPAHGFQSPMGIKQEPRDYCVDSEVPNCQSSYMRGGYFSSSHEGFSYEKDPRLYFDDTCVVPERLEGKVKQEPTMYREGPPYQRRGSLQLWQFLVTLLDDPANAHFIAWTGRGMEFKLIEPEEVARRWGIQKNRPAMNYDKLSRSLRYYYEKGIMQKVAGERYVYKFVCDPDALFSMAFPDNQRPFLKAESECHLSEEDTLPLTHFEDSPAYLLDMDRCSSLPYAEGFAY
Sequence of ELF4 (Q99607 whole entry): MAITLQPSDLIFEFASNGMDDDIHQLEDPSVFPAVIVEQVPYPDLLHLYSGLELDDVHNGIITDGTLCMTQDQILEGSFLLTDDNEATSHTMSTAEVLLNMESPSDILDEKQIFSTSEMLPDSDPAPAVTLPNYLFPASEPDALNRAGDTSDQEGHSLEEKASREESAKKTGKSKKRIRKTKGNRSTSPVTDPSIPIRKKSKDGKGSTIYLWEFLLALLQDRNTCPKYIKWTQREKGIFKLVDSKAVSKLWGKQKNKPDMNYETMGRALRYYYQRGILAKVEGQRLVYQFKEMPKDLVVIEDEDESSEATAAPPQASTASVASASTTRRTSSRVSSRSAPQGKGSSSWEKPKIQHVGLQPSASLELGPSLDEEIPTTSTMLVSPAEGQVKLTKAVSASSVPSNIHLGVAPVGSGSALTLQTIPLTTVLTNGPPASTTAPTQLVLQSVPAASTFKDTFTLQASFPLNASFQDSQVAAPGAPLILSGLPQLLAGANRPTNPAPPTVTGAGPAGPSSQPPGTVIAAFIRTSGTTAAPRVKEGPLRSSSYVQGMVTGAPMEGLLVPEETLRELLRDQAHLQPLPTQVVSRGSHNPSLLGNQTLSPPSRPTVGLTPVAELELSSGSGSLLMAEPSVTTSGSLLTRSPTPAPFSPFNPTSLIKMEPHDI
Sequence of SPIB (Q01892 whole entry): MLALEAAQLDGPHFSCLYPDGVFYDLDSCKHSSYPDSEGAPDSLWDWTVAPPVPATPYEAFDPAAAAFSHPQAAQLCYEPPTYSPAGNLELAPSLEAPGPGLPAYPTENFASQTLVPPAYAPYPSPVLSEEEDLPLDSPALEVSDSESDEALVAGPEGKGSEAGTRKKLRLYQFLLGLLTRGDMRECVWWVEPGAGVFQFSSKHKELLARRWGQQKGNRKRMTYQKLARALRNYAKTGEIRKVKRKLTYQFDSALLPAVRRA
Sequence of ETV1 (P50549 whole entry): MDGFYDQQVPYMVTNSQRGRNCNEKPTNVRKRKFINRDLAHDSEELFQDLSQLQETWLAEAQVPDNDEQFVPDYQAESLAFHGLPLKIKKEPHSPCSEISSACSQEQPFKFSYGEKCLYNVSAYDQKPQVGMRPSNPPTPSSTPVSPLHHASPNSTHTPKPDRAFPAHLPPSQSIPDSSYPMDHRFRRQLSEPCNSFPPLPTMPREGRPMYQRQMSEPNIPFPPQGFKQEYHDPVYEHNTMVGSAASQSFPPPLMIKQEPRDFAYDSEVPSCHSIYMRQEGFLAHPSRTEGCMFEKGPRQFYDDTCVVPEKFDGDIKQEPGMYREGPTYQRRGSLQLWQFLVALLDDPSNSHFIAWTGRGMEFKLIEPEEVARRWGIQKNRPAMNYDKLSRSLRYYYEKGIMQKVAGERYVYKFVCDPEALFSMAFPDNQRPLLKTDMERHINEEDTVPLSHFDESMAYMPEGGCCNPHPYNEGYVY
Sequence of CRX (O43186 whole entry): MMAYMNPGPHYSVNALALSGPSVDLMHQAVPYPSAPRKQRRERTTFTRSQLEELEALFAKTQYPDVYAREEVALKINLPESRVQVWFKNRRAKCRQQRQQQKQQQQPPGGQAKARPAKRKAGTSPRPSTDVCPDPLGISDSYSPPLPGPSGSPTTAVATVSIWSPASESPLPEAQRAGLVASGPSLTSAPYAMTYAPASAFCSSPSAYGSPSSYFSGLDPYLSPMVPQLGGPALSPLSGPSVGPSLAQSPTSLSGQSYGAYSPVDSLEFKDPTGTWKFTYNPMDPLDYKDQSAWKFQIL

AAAGAC
binding signal (FLI1): 1.06 fold enrichment (6-mer frequency, TF over GST control)
binding signal (ELK1): 1.07 fold enrichment (6-mer frequency, TF over GST control)
binding signal (GABPA): 1.02 fold enrichment (6-mer frequency, TF over GST control)
binding signal (ERG): 1.07 fold enrichment (6-mer frequency, TF over GST control)
binding signal (ELF1): 1 fold enrichment (6-mer frequency, TF over GST control)
binding signal (EHF): 1.05 fold enrichment (6-mer frequency, TF over GST control)
binding signal (SPI1): 1.1 fold enrichment (6-mer frequency, TF over GST control)
binding signal (SPIB): 1.08 fold enrichment (6-mer frequency, TF over GST control)
binding signal (ELK3): 1.02 fold enrichment (6-mer frequency, TF over GST control)
binding signal (FEV): 1.06 fold enrichment (6-mer frequency, TF over GST control)
binding signal (ETV5): 1.05 fold enrichment (6-mer frequency, TF over GST control)
binding signal (HSF1): 1.11 fold enrichment (6-mer frequency, TF over GST control)
binding signal (SPIC): 1.01 fold enrichment (6-mer frequency, TF over GST control)
binding signal (ELF4): 1.04 fold enrichment (6-mer frequency, TF over GST control)
binding signal (ELK4): 1.04 fold enrichment (6-mer frequency, TF over GST control)
binding signal (ETV2): 1.03 fold enrichment (6-mer frequency, TF over GST control)
binding signal (ELF3): 1.01 fold enrichment (6-mer frequency, TF over GST control)
binding signal (CRX): 1.13 fold enrichment (6-mer frequency, TF over GST control)
binding signal (ETV1): 1.03 fold enrichment (6-mer frequency, TF over GST control)
